This is a sample that favours compounds with a hit; in the whole collection about 4.6% have one here.
TIM10 inh = inhibits growth of TIM10 yeast strain; AID 463195; inhibition, % at 10 µM; S. cerevisiae TIM10 strain growth, BacTiter-Glo luminescence, 24 h; 330,000 compounds, 1.4% hits;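 active = inhibition of 40% or more at the single tested concentration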;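 note: wild-type TIM10 isogenic control strain grown at permissive 25 °C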
tim10-1 inh = tim10-1 yeast growth inhibition | S. cerevisiae tim10-1 ts strain growth, BacTiter-Glo, 24 h | inhibition, % at 20 µM | 330,000 compounds, 2.2% hits;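 active = inhibition of at least 40%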;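 note: mutant grown at 25 °C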
SKKanGAS inh = inhibitors of SKKanGAS S. pyogenes growth in kanamycin (SK-promoter or general growth effect); BacTiter-Glo, 6 h; inhibition, % at 7.5 µM; 300,000 compounds, 1.3% hits; AID 1662;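 active = mean replicate score, as percent of positive control median, at least 50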;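 note: strain carries kanamycin resistance gene driven by streptokinase promoter and grows in 40 µg/ml kanamycin; loss of luminescence reflects streptokinase promoter inhibition or plain growth inhibition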
V-ATPase pHluor = alters yeast V-ATPase proton transport | S. cerevisiae, pHLuorin cytosolic pH fluorescence | response, % at 10 µM | 350,000 compounds, 0.37% hits; in the data active = response mostly above about 7.3%, no sharp cut-off; inactive = mostly below about 5.4%; note: actives read high
PfHsp90 set2 = inhibits growth of yeast expressing Plasmodium falciparum Hsp90; S. cerevisiae expressing PfHsp90, BacTiter-Glo ATP, 48 h; yeast lacking PDR1 and PDR3 efflux regulators; AID 504621; inhibition, % at 9.4 µM; 310,000 compounds, 0.32% hits;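 active = every replicate shows inhibition above about 80%, whatever the replicate mean, limit read from the data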
tim23-1 inh = tim23-1 yeast growth inhibition. 330,000 compounds, 1.3% hits. S. cerevisiae tim23-1 growth, BacTiter-Glo luminescence, 24 h. inhibition, % at 20 µM;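 active = growth inhibition of the mutant yeast at or above 50%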;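 note: temperature-sensitive mutant grown at 25 °C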
Large screens that a line does not name were inactive.

Cc1cccc(C(=O)NNC(=O)c2ccc3ccccc3c2)c1	none (no result: TIM10 inh, tim10-1 inh, SKKanGAS inh, PfHsp90 set2, tim23-1 inh)
CCOc1ccccc1C(=O)OCC(=O)Nc1nnc(-c2ccccc2)o1	SKKanGAS inh 77.2 (no result: PfHsp90 set2)
COc1cc(NC(=O)COc2ccc([N+](=O)[O-])cc2)ccc1NC(=O)c1ccco1	none (no result: TIM10 inh, tim10-1 inh, SKKanGAS inh, PfHsp90 set2, tim23-1 inh)
Cn1c(SCC(=O)N/N=C/c2cc([N+](=O)[O-])ccc2O)nnc1-c1ccccc1	SKKanGAS inh 93
CCC(C)[C@H](Nc1nc(-c2ccccc2)nc2c1oc1ccccc12)C(=O)O (stereo partly drawn)	none
O=C(NCc1cccc(Br)c1)C1CC(c2ccccc2C(F)(F)F)=NO1 (stereo not drawn)	none
O=C(NCc1csc(-c2ccccc2)n1)c1cc(F)cc2c1OCOC2	none
Cc1ccc(Cn2c(O)c(N=O)c3ccccc32)cc1	none
COc1ccc2c(c1)OC[C@H]1[C@H]2N2C(=O)CN(CCc3c[nH]c4ccccc34)C(=O)[C@@]2(C)[C@H]1c1ccccc1	none (no result: SKKanGAS inh)
CCOc1ccc(OCc2ccc(C(=O)N/N=C(\C)c3ccccn3)cc2)cc1	SKKanGAS inh 92 (no result: TIM10 inh, tim10-1 inh, tim23-1 inh)
CCCCn1c(Cn2nc(C(=O)O)c3ccccc3c2=O)nc2cc(S(N)(=O)=O)ccc21	none
Cn1cc(C(=O)c2ccccc2)cc1-c1nc2ccccc2n1C	none
CCc1nc(N)nc(N)c1-c1ccc(Cl)cc1	SKKanGAS inh 69.9
COc1cccc(/C=N/NC(=O)c2ccoc2C)c1O	SKKanGAS inh 77.2
COc1ccc(CCN2C(=NC(=O)C(C)C)SC3CS(=O)(=O)CC32)cc1OC (stereo not drawn)	none
O=C(COc1ccc2ccccc2c1)Nc1cccc(C(=O)Nc2ccccc2C(=O)O)c1	SKKanGAS inh 55.2
Clc1cnc(N/N=C/c2ccco2)c(Cl)c1	none
COc1ccccc1-c1nnc(NC(=O)C(C)C)s1	V-ATPase pHluor 8.0
CCOC(=O)c1cnn(-c2nc(-c3ccccc3F)cs2)c1C(F)(F)F	SKKanGAS inh 51.9 (no result: PfHsp90 set2)
Cc1cc(NC(=O)c2cc(-c3ccc(O)cc3)on2)no1	none
CCn1c(=O)n(CC)c2cc(N3CCCC3)c(NC(=O)c3ccccc3OC)cc21	none
C=CCNCc1cccn1-c1sc2c(c1C#N)CCCC2	none
Cc1oc2cc3oc(=O)c(CCC(=O)N4C[C@H]5C[C@@H](C4)c4cccc(=O)n4C5)c(C)c3cc2c1C	none
CSc1cccc(-c2nnc(NC(=O)c3cccc(N4C(=O)CCC4=O)c3)o2)c1	SKKanGAS inh 85
COc1ccc(O)c(C2=Nc3ccccc3N=C(c3cccs3)C2)c1	SKKanGAS inh 60
CC(C)(C)C(=O)Nc1ccc(-c2nc3ccccc3c(=O)o2)cc1	none (no result: SKKanGAS inh)
COc1ccc(S(=O)(=O)N2CCCCC2)cc1NC(=O)c1cccc(S(=O)(=O)N2CC(C)OC(C)C2)c1 (stereo not drawn)	none (no result: TIM10 inh, tim10-1 inh, SKKanGAS inh, tim23-1 inh)
O=C(CN1CCN(c2ccccc2O)CC1)Nc1ccc2c(c1)CCC2	none
CC1(C)[C@@H](O)CC[C@]2(C)[C@H]3C(=O)C=C4[C@@H]5C[C@@](C)(C(=O)O)CC[C@]5(C)CC[C@@]4(C)[C@]3(C)CC[C@@H]12	none
CCCC(=O)NC(c1ccc(Cl)cc1Cl)c1ccc2cccnc2c1O (stereo not drawn)	SKKanGAS inh 89
CC1CCCC(C)N1c1nnc(NC(=O)c2cc(-c3ccc(Br)cc3)on2)s1 (stereo not drawn)	SKKanGAS inh 51
CCC(Oc1ccccc1)C(=O)NC1C(=O)N2C1SC(C)(C)C2C(=O)O (stereo not drawn)	SKKanGAS inh 111
O=C1/C(=C/c2c[nH]c3ccccc23)CCC/C1=C\c1c[nH]c2ccccc12	SKKanGAS inh 59.5
O=C(NC(C(=O)N/N=C/c1cc([N+](=O)[O-])ccc1O)c1n[nH]c(=O)c2ccccc12)c1ccccc1 (stereo not drawn)	SKKanGAS inh 87
CC(/C=C1\SC(=S)N(NS(=O)(=O)c2ccccc2)C1=O)=C\c1ccccc1	SKKanGAS inh 57
Cc1c(C(=O)OCC(=O)Nc2cccc(S(N)(=O)=O)c2)oc2c1ccc1ccccc12	SKKanGAS inh 66
C=CCN1C(=O)c2cccc3c(N4CCCCC4)ccc(c23)C1=O	none
Cc1ccc(C(NC(=O)NC(C)c2ccccc2)C(Cl)(Cl)Cl)cc1F (stereo not drawn)	SKKanGAS inh 57
CC(=O)Nc1ccc(S(=O)(=O)NCCC(=O)NCc2ccco2)cc1	none (no result: TIM10 inh, tim10-1 inh, SKKanGAS inh, PfHsp90 set2, tim23-1 inh)
C/C(=N\NC(=O)c1ccc(Cl)c(Cl)c1)c1ccc(Br)s1	SKKanGAS inh 88
CC1(C)[C@@H](O)CC[C@]2(C)C3C(O)C=C4[C@H]5C[C@@](C)(CO)CC[C@]5(C)CC[C@]4(C)[C@]3(C)CC[C@@H]12 (stereo partly drawn)	SKKanGAS inh 99
CC1(C(=O)OCC(=O)Nc2nc(-c3ccc(F)c(F)c3)cs2)CC1(Cl)Cl (stereo not drawn)	SKKanGAS inh 71.1
O=S1(=O)NC(CC2=CCCCC2)C2CCCCC2O1 (stereo not drawn)	none
CCN(C(=S)Nc1ccc(Oc2ccccc2)cc1)c1ccccc1	none
Cc1cc(C)cc(-n2ncc3c2CCCC3NC(=O)c2cc(C)oc2C)c1 (stereo not drawn)	none
CCc1ccccc1NC1Nc2cc(C)nn2S1 (stereo not drawn)	none
Cc1nc2c(C)cccn2c(=O)c1NC(=O)c1ccc2c(c1)OCO2	SKKanGAS inh 50
COc1ccc(/C=C2/Sc3ccc(C(=O)N4CCc5ccccc5C4)cc3NC2=O)cc1	SKKanGAS inh 101.6
CCCN1CCc2c(sc3nc(SC)n(-c4ccccc4)c(=O)c23)C1	none
CC(=O)[C@]1(O)Cc2c(O)c3c(c(O)c2[C@@H](O[C@H]2C[C@H](N)[C@H](O)[C@H](C)O2)C1)C(=O)c1ccccc1C3=O	SKKanGAS inh 103.5 (no result: V-ATPase pHluor, PfHsp90 set2)
c1ccc(CSc2ncnc3c2cnn3Cc2ccccc2)cc1	V-ATPase pHluor 17.5
C=CCNC(=O)c1c(CSc2ccc(F)cc2)noc1C(=O)NCCC	none
Cc1cc(C)c2nc(-c3ccncc3)cc(C(=O)N3CCN(Cc4ccccc4Cl)CC3)c2c1	SKKanGAS inh 74.3
C/C(N)=C(/C#N)C(=O)CSc1nc2scc(-c3ccccc3)c2c(=O)n1C	SKKanGAS inh 61.9
CCCc1nc(NCc2ccccc2)c(C#N)c2c1CCCC2	SKKanGAS inh 73.7
COc1ccc(/C=C2\Sc3ccc(C(=O)N4CCc5ccccc5C4)cc3N(C)C2=O)cc1	SKKanGAS inh 102.9 (no result: V-ATPase pHluor, PfHsp90 set2)
COc1cc(/C=N/N=C2\CC3CCC2(C)C3(C)C)ccc1O (stereo not drawn)	none
O=C(O)c1ccc(N/N=C/c2ccc(-c3ccccc3)cc2)cc1	PfHsp90 set2 97.6 (no result: TIM10 inh, tim10-1 inh, tim23-1 inh)
Cc1cccc(NC(=O)CCc2ccc(S(=O)(=O)NC3CCCCC3)cc2)c1	none
Cc1[nH]c2ccccc2c1C(=O)COC(=O)c1ccc2c(=O)n3c(nc2c1)CCC3	SKKanGAS inh 93.0
COc1ccccc1Nc1nc(C)cc(C)n1	none
COCCNC(=O)/C(C#N)=c1\s/c(=C\c2ccccc2OC(F)F)c(=O)n1Cc1ccccc1	none (no result: V-ATPase pHluor, PfHsp90 set2)
CCc1c(C2(O)CCCCC2)[nH]c2c(C(=O)OC)cc(Cl)cc12	SKKanGAS inh 99.8 (no result: TIM10 inh, tim10-1 inh, tim23-1 inh)
CC1CCCCN1C(=O)c1ccc(C(=O)c2ccccc2)cc1 (stereo not drawn)	none (no result: SKKanGAS inh)
CC(=O)N1CC(=O)N(c2ccccc2)C1=O	none
